The record followed here is PubChem BioAssay.

Records with an inconclusive call do not appear. Calls of active or inactive are those of the source.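 The calls were made as follows, unless noted: active = GFP response, as percent of the DMSO control, above the screen-wide mean plus 3 SD, about 139; inconclusive = no response measured because the compound's own fluorescence interfered; inactive = the rest.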

A short description of assay [1]: rapamycin-like changes in RPL19A-GFP expression – cell-based, S. cerevisiae, multiplex flow cytometry, primary screen (AID 1862; in the data active = percent of DMSO control GFP below about 86%;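 also: lower values mimic rapamycin by blocking the RPL19A rise seen in DMSO cells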). The conditions noted are these: S. cerevisiae RPL19A-GFP strain, flow cytometry fluorescence, 3 h; at 10 µM; stronger effect = lower value. A general note: In flow cytometry, cells or beads pass a laser one at a time.
A short description of assay [2]: TOR pathway GLN3 branch reporter MEP2-GFP changes – S. cerevisiae, multiplex flow cytometry, primary screen (AID 1867).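 Also: median GFP channel fluorescence of barcode-gated MEP2-GFP cells measured by flow cytometry.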 To be noted: S. cerevisiae MEP2-GFP strain, 3 h, at 10 µM, stronger effect = higher value, 100% means same as DMSO wells.
A short description of assay [3]: TOR pathway RTG branch CIT2 reporter changes – S. cerevisiae, GFP fusion, multiplex flow cytometry, primary screen (AID 1870;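 active = percent response above a set limit, the screen-wide mean plus 3 SD, cut at about 130% in these data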;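 also: barcoded CIT2-GFP strain pooled with four other GFP strains with rapamycin as positive control; median GFP fluorescence per well over plate mean of DMSO wells so 100% = DMSO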). To be noted: S. cerevisiae CIT2-GFP expression, 3 h, at 10 µM, stronger effect = higher value.
Assay [4] in a line: TOR pathway LAP4-GFP level changes – S. cerevisiae, multiplex flow cytometry, primary screen (AID 1873;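 active = GFP signal, as percent of the solvent control, above the screen mean plus 3 SD, about 149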). The conditions noted are these: S. cerevisiae LAP4-GFP expression, 3 h, at 10 µM, stronger effect = higher value.
A short description of assay [5]: yeast AGP1-GFP level changes, GLN3 branch – cell-based, multiplex flow cytometry, S. cerevisiae, primary screen (AID 1887;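 active = GFP signal above the screen-wide mean plus 3 SD, that is over about 124.5% of the solvent control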;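 also: AGP1-GFP fusion strain of S. cerevisiae within a five-strain barcoded multiplex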). To be noted: 3 h, at 10 µM, stronger effect = higher value.
Assay [6] can be described thus: reduced mouse 2C T cell binding to pMHC/ICAM-1 vesicles – MLPCN validation set, flow cytometry, LFA-1/ICAM-1 modulator project, pilot screen (AID 2523;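 active = response below a set limit, under 55% cells CD8-positive and vesicle-bound, and CD8 cells' 90th-percentile brightness under 279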;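 as to vesicle binding response: mean PE anti-B7-1 fluorescence of CD8+ cells relative to row control; 100% = QL9-loaded vesicles with DMSO vehicle in the same plate row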). To be noted: 2C mouse CD8+ T cells, at 7 µM, stronger effect = lower value; double positive events: measured here: CD8+/vesicle+ event percentage.
Assay [7] concerns the target Integrin beta-1 (Homo sapiens) + Integrin alpha-4 (Homo sapiens) (UniProt P13612+P05556). Briefly: alpha4beta1 integrin LIBS antibody binding reduction – U937 cells, HUTS-21 mAb, flow cytometry, validation set, VLA-4 allosteric modulator project, pilot screen (AID 2674;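 active = inhibition above 50%, about 3 SD of the validation set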;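 also: antibody binding induced by the VLA-4 ligand LDV present at three times its Kd; 0% = LDV ligand with antibody and no compound and 100% = antibody without LDV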). The conditions noted are these: HUTS-21 LIBS mAb binding, at 6.7 µM, stronger effect = higher value, binding induced by LDV ligand.

A short description of assay [8]: calorie-restriction mimetic ROS inhibitors, yeast – validation compound set, pilot screen (AID 2706;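 active = superoxide response below 65% of plate, a cut near 3 SD across the whole screen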;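 also: yeast exposed to compound for one week at 30 degrees C before staining; 100% = mean of all compound wells on the same plate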). To be noted: S. cerevisiae aging, superoxide DHE fluorescence; at 10 µM; stronger effect = lower value.
The target of assay [9] is Beta-adrenergic receptor kinase 1 (Homo sapiens) (UniProt P25098). Briefly: GRK2 binders displacing RNA aptamer, biochemical, validation, human GRK2, bead flow cytometry (AID 488806;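 active = aptamer binding inhibition above 30%, about 3 SD of noise from non-fluorescent compounds; inactive = inhibition at or below 30%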). To be noted: bead-bound GRK2, FAM-aptamer displacement, at 10 µM, stronger effect = higher value.
The target of assay [10] is Beta-2 adrenergic receptor (Homo sapiens) (UniProt P07550). In words: agonist-induced loss of surface beta2AR – cell-based, FAP fluorogen, flow cytometry, validation set, pilot screen (AID 504459;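 active = percent response above 42, roughly 3 SD of non-fluorescent test compounds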;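 also: agonist-driven loss of surface beta2AR via internalization measured by FAP dye flow cytometry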). To be noted: Am2.2-beta2AR cells, at 10 µM, stronger effect = higher value.
Assay [11] has as its target AP-2 complex subunit beta (Homo sapiens) (UniProt P63010). In words: beta-arrestin/AP2 interaction blockers – biochemical, validation set, GST-AP2 beads, flow cytometry, pilot screen (AID 504541;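 active = inhibition above 54%, about 3 SD of non-fluorescent compounds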;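 also: AP2 carries R879A mutation and is captured from E. coli lysate; bead-bound FITC arrestin peptide fluorescence measuring arrestin peptide binding to AP2; 0% = DMSO wells and 100% = excess unlabeled arrestin peptide control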). To be noted: FITC arrestin peptide, at 10 µM, stronger effect = higher value, AP2 beta2 appendage fragment, R879A mutant.
Assay [12] in a line: cytosolic pH regulators acting via V-ATPase – S. cerevisiae, pHLuorin, HTS validation (AID 504600; in the data active = response above about 15%;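 also: plate controls were DMSO for no effect and reference compound for full effect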). The conditions noted are these: V-ATPase proton transport, at 10 µM, stronger effect = higher value.
Assay [13] has as its system anti-desmoglein-3 scFv antibody binding to human DSG3. Briefly: blockers of pathogenic pemphigus antibody–desmoglein-3 binding – biochemical, validation compound set, bead-based, flow cytometry, pilot screen (AID 588368;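 active = binding below the plate cutoff, the plate median minus 3 SD, with a reading above zero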;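 also: signal is the median channel fluorescence of bead-bound GFP antibody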). The conditions noted are these: Protein G beads, DSG3-Fc, scFv-GFP binding, at 10 µM, stronger effect = lower value.
Assay [14] can be described thus: Nile Red efflux blockade in pump-expressing yeast – validation compound set, multiplex, phenotypic, pilot screen (AID 588506;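 active = efflux inhibition above 0.42, the validation set average plus 4 SD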;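 also: Nile Red retained in cells so higher fluorescence means more efflux inhibition; 0 = negative control wells and 1 = enniatin B 25 µM full block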). To be noted: S. cerevisiae pump-expressing triplex, Nile Red efflux flow cytometry; at 10 µM; stronger effect = higher value; the pumps come from Candida albicans.
Assay [15] addresses ATP-binding cassette sub-family B member 6 (Homo sapiens) (UniProt Q9NP58). Briefly: blockers of ABCB6-driven porphyrin uptake – K562-ABCB6 cells, flow cytometry, validation set, pilot screen (AID 588550;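 active = inhibition above the screen-wide mean plus 3 SD, about 51%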;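 also: 0% = DMSO wells and 100% = benzethonium chloride 70 µM positive control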). To be noted: K562-ABCB6 porphyrin accumulation, 1 h, at 10 µM, stronger effect = higher value.
Assay [16] can be described thus: AML differentiation inducers, ER-HoxA9 marrow cells – cell-based, GFP/MAC1 double positive, flow cytometry, validation set, primary screen (AID 588685;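 active = differentiation response of at least 50%, scaled between solvent and reference control, from cells with both markers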;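 also: compound exposure lasts four days before antibody staining and flow analysis; 0% = DMSO wells and 100% = 5 µM fulvestrant positive control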). To be noted: stronger effect = higher value, normalized: vehicle 0, fulvestrant 100.

AP-2 complex subunit beta (Homo sapiens), sequence (P63010 whole entry, looked up, the tested form may be a part, one chain of several): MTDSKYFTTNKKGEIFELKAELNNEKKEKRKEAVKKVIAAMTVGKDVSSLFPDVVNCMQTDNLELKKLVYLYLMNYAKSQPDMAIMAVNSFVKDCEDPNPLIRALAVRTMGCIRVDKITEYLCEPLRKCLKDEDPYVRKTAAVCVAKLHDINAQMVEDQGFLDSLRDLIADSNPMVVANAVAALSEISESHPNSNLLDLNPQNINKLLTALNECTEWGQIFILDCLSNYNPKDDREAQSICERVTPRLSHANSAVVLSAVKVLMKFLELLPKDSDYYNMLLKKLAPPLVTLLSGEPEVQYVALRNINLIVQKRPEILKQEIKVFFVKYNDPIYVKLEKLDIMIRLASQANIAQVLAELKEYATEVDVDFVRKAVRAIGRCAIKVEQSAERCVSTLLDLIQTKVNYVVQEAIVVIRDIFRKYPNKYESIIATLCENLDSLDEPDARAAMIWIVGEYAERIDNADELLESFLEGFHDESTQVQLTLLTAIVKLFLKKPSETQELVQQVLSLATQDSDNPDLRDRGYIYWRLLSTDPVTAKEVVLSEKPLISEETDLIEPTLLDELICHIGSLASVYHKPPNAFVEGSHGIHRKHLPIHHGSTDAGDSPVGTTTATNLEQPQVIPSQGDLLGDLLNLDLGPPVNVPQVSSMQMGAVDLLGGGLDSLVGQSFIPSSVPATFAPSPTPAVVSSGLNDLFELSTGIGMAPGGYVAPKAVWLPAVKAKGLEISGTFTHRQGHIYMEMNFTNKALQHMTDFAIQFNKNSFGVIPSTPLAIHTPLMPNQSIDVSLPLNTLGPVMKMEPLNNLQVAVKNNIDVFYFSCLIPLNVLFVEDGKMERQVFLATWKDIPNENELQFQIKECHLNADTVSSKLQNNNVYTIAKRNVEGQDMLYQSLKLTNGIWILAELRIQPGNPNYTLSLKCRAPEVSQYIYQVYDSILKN
Beta-adrenergic receptor kinase 1 (Homo sapiens), sequence (P25098 whole entry, looked up): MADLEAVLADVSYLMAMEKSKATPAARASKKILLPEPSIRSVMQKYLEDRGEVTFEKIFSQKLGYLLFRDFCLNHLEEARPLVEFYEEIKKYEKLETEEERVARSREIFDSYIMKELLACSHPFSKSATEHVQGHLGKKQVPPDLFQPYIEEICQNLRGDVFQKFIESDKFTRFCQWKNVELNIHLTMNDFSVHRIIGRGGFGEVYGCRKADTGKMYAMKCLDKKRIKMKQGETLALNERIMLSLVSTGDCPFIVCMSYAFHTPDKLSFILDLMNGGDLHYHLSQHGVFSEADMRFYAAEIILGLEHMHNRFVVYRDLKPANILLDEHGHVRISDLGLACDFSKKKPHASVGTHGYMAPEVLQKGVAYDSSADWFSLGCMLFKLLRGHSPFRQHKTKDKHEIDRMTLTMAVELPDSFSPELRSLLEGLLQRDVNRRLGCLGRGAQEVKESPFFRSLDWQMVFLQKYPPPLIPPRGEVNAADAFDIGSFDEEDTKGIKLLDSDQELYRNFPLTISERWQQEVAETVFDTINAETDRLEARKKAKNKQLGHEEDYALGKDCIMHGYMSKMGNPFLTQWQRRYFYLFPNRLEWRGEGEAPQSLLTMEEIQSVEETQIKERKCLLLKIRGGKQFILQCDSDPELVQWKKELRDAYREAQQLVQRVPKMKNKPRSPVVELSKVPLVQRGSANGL
ATP-binding cassette sub-family B member 6 (Homo sapiens), sequence (Q9NP58 whole entry, looked up): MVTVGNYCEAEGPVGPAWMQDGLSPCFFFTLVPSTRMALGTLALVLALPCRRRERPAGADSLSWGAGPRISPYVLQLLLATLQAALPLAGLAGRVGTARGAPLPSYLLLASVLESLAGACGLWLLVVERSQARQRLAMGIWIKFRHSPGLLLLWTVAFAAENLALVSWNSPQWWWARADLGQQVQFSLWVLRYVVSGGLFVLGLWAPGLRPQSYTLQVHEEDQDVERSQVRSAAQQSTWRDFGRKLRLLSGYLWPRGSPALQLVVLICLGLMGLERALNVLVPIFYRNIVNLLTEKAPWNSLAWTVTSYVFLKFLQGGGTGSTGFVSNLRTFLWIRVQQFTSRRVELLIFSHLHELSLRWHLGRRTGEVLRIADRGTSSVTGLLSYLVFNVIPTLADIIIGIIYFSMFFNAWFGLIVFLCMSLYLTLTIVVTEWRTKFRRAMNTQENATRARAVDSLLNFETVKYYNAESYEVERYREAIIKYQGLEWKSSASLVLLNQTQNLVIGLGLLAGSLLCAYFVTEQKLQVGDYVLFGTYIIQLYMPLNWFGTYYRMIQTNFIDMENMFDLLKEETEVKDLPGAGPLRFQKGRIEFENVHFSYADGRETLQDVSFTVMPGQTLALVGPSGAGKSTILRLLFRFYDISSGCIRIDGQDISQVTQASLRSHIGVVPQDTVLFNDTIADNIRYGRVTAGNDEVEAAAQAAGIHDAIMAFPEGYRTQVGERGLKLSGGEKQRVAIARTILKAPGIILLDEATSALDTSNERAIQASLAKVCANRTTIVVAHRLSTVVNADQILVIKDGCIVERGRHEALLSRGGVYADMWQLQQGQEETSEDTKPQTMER
Beta-2 adrenergic receptor (Homo sapiens), sequence (P07550 whole entry, looked up): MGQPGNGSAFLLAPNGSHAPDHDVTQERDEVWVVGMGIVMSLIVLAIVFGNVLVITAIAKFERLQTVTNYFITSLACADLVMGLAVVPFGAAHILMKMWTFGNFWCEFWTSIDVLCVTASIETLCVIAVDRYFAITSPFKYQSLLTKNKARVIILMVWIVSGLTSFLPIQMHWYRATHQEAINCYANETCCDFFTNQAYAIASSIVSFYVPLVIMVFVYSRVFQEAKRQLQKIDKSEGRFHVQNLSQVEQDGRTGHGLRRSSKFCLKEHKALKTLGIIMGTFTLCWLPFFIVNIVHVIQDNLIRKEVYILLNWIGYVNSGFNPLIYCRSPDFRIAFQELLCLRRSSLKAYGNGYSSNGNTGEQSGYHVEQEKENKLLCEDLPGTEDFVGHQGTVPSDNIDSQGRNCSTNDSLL
Integrin beta-1 (Homo sapiens) + Integrin alpha-4 (Homo sapiens), sequence (P05556 whole entry, looked up): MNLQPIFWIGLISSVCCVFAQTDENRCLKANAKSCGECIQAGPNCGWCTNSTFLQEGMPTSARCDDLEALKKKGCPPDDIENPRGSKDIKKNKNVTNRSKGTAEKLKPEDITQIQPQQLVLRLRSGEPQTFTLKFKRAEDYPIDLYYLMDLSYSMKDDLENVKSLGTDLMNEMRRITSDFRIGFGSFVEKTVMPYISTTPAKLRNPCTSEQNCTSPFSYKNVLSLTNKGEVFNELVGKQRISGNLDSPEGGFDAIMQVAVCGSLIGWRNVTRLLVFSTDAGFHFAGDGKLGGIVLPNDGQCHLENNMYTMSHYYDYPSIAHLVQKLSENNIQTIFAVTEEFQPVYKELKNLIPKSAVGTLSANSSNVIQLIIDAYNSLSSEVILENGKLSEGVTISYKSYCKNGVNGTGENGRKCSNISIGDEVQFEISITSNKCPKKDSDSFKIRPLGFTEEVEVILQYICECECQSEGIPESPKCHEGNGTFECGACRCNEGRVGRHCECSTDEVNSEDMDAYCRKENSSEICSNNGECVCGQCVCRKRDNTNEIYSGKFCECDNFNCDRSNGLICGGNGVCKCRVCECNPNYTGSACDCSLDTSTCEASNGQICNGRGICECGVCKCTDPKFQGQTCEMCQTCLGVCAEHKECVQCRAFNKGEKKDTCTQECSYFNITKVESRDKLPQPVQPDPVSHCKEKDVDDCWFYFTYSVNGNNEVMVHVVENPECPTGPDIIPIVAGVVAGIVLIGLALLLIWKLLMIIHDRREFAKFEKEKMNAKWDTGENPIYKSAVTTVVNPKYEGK
Integrin beta-1 (Homo sapiens) + Integrin alpha-4 (Homo sapiens), sequence (P13612 whole entry, looked up): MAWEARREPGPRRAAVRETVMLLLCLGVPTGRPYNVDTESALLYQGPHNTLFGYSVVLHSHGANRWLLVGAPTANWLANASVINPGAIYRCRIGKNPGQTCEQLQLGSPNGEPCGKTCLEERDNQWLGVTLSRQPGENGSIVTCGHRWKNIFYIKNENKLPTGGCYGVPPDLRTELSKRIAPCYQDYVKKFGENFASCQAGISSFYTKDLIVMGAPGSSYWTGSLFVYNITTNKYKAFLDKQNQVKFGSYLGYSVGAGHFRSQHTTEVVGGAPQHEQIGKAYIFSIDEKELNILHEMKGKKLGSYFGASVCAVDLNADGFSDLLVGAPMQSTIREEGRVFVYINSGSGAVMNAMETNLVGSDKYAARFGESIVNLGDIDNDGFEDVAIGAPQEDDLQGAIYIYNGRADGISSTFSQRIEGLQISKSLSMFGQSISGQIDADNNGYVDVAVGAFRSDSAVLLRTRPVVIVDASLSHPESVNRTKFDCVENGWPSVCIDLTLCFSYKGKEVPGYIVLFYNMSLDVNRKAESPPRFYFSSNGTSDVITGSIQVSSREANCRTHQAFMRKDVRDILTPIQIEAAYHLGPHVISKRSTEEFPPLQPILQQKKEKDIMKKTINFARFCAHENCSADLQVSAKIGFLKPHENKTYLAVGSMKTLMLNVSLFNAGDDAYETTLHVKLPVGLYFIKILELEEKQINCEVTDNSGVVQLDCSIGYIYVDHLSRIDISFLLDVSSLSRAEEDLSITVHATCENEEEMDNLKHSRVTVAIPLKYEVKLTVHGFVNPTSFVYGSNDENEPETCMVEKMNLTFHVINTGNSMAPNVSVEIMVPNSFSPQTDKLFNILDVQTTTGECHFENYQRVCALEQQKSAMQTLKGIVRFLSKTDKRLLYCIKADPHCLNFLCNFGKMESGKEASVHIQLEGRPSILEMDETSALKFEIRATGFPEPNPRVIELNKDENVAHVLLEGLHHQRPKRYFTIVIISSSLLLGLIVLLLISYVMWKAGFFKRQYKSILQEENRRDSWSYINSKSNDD

For `O=C(O)c1cccnc1Nc1cccc(C(F)(F)F)c1`, in [1], the percent of DMSO control GFP was 95.9% (inactive). The GFP response vs DMSO in [2] is 130% (inactive); in assay [4] it was 83.6% (inactive). In addition, the percent response of DMSO control in assay [3] was 110% (inactive). Besides, the GFP response, % of DMSO in [5] was 93.3% (inactive). In addition, the double positive events in assay [6] worked out at 63.3%. The vesicle binding response in [6] is 214% (inactive). Besides, the results for the inhibition in assay [7], in assay [11] and in assay [15] were 7.43% (inactive), 47.1% (inactive) and 15% (inactive), respectively. Moreover, the superoxide response (% of plate) in assay [8] was 98.6% (inactive). Besides, in assay [9], the aptamer binding inhibition is 6% (inactive). Besides, the response is 6.98% (inactive) in assay [10] and -7.29% (inactive) in assay [12]. Besides, the binding (% of control) in assay [13] was 102% (inactive). Further, in assay [14], the efflux inhibition (fraction of control) is 0.48 (active). The differentiation response in assay [16] was 7.37% (inactive).
For the compound `Cc1nc2cc3ccccc3cc2c(=O)[nH]1`, in assay [1], the percent of DMSO control GFP is 102% (inactive). For the same compound, the values for the GFP response vs DMSO in assay [2] and in assay [4] were 106% (inactive) and 104% (inactive), respectively. Also, in assay [3], the percent response of DMSO control is 101% (inactive). Besides, the GFP response, % of DMSO in assay [5] was 96.6% (inactive). The compound also had a double positive events in assay [6] of 60.4%. Further, the vesicle binding response in assay [6] is 160% (inactive). The inhibition was -26.1% (inactive) in assay [7], -19.1% (inactive) in assay [11] and -9% (inactive) in assay [15]. The superoxide response (% of plate) in assay [8] is 104% (inactive). Further, in [9], the aptamer binding inhibition was 6% (inactive). Also, the response is 9.81% (inactive) in [10] and 1.08% (inactive) in assay [12]. For the same compound, the binding (% of control) in [13] is 98% (inactive). The efflux inhibition (fraction of control) in [14] is 0.07 (inactive). The differentiation response in assay [16] is -2.64% (inactive).
As for `C[C@@H]1C[C@H](Nc2ccccc2)c2ccccc2N1C(=O)c1cccnc1`, the percent of DMSO control GFP in assay [1] is 103% (inactive). Also, the GFP response vs DMSO is 103% (inactive) in assay [2] and 98.2% (inactive) in assay [4]. In assay [3], the percent response of DMSO control was 103% (inactive). In addition, the GFP response, % of DMSO in assay [5] was 101% (inactive). The compound also gave a double positive events in assay [6] of 59.5%. Besides, the vesicle binding response in [6] was 188% (inactive). In addition, the values for the inhibition in assay [7], in assay [11] and in [15] were 3.67% (inactive), 19.6% (inactive) and 0% (inactive), respectively. The superoxide response (% of plate) in assay [8] is 95.6% (inactive). Further, the aptamer binding inhibition in [9] is 4% (inactive). Further, the response was 2.27% (inactive) in assay [10] and -5.05% (inactive) in assay [12]. Also, in assay [13], the binding (% of control) is 102% (inactive). Further, the efflux inhibition (fraction of control) in assay [14] is 0.05 (inactive). Further, in assay [16], the differentiation response is 29.6% (inactive).
As for `C=CCn1c(N2CCCCCC2)nc2c1c(=O)n(C)c(=O)n2C`, the percent of DMSO control GFP in assay [1] was 97.6% (inactive). Further, the GFP response vs DMSO in [2] was 97.6% (inactive); in assay [4], 104% (inactive). Further, the percent response of DMSO control in assay [3] was 95.7% (inactive). In addition, in [5], the GFP response, % of DMSO is 114% (inactive). The double positive events in assay [6] was 63.5%. Also, the vesicle binding response in assay [6] was 220% (inactive). Further, the results for the inhibition in assay [7], in assay [11] and in assay [15] were 7.4% (inactive), -11.7% (inactive) and 7% (inactive), respectively. Besides, the superoxide response (% of plate) in assay [8] is 112% (inactive). Also, the aptamer binding inhibition in [9] is 3% (inactive). In addition, the figures for the response in assay [10] and in assay [12] were -47.3% (inactive) and 0.52% (inactive), respectively. Also, the binding (% of control) in assay [13] is 95.9% (inactive). In addition, the efflux inhibition (fraction of control) in [14] was 0.17 (inactive). Besides, the differentiation response in [16] is -11.9% (inactive).
For the compound `CC(C)c1ccc(/C=C/C(=O)O)cc1`, the percent of DMSO control GFP in assay [1] was 96.3% (inactive). The GFP response vs DMSO is 105% (inactive) in assay [2] and 161% (active) in assay [4]. For the same compound, the percent response of DMSO control in [3] is 81.5% (inactive). Further, the GFP response, % of DMSO in assay [5] is 83.4% (inactive). The double positive events in [6] worked out at 56.5%. In addition, the vesicle binding response in [6] is 218% (inactive). The inhibition in assay [7] is 7.76% (inactive); in assay [11], 3.59% (inactive); in assay [15], 4% (inactive). Further, the superoxide response (% of plate) in assay [8] was 99.5% (inactive). Moreover, the aptamer binding inhibition in [9] is 3% (inactive). Besides, the response was 3.14% (inactive) in assay [10] and 1.59% (inactive) in assay [12]. The binding (% of control) in assay [13] was 94.5% (inactive). Besides, the efflux inhibition (fraction of control) in assay [14] was -0.35 (inactive). Also, the differentiation response in assay [16] is -2.4% (inactive).
With `OC12CCCCC1C(c1ccc3c(c1)OCO3)N(Cc1cccc(F)c1)CC2` (configuration not stated), the percent of DMSO control GFP in [1] is 103% (inactive). For the same compound, the figures for the GFP response vs DMSO in assay [2] and in assay [4] were 90.9% (inactive) and 94% (inactive), respectively. Also, the percent response of DMSO control in [3] was 113% (inactive). The GFP response, % of DMSO in [5] was 101% (inactive). The same compound gave a double positive events in [6] of 61.7%. In addition, the vesicle binding response in assay [6] is 234% (inactive). The inhibition in assay [7] is -5.64% (inactive); in assay [11], 7.03% (inactive); in assay [15] it was 0% (inactive). Besides, the superoxide response (% of plate) in assay [8] is 97.9% (inactive). In addition, the aptamer binding inhibition in assay [9] was 3% (inactive). The response in [10] is -6.32% (inactive); in assay [12], -0.75% (inactive). Besides, the binding (% of control) in assay [13] was 104% (inactive). For the same compound, the efflux inhibition (fraction of control) in assay [14] is -0.01 (inactive). Also, in assay [16], the differentiation response was -10.5% (inactive).

A word on the inhibition: it is the change of the read-out against control, counted positive when it falls.
